Assay results: PubChem BioAssay (Tox21)
Results filed as inconclusive are left out. Activity calls are given as the source filed them. Unless noted, the call rests on the fitted dose curve; in most records, active means well fitted curve in the direction sought with a large enough effect in the repeat runs; inconclusive means weak or mixed curves; inactive means no such curve, though single readings can be large; an effect the other way counts as inactive or inconclusive.

Key:
[1] = qHTS assay to identify small molecule agonists of the peroxisome proliferator-activated receptor delta (PPARd) signaling pathway - cell viability counter screen (AID 743211); further: nearly all actives have a fitted effect of over 55% in size
Method in brief: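 Luminescent ATP viability assay (CellTiter-Glo, 30 min RT) in UAS-bla HEK293H cells carrying the PPAR delta reporter construct, 3000 cells/well, after a 17 h compound treatment at 37 C.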

[2] = biological target: Peroxisome proliferator-activated receptor delta (Homo sapiens) (UniProt Q03181); experiment: qHTS assay to identify small molecule agonists of the peroxisome proliferator-activated receptor delta (PPARd) signaling pathway (AID 743212; calls by dose curve)
Sequence of Peroxisome proliferator-activated receptor delta (Homo sapiens) (Q03181 whole entry, looked up): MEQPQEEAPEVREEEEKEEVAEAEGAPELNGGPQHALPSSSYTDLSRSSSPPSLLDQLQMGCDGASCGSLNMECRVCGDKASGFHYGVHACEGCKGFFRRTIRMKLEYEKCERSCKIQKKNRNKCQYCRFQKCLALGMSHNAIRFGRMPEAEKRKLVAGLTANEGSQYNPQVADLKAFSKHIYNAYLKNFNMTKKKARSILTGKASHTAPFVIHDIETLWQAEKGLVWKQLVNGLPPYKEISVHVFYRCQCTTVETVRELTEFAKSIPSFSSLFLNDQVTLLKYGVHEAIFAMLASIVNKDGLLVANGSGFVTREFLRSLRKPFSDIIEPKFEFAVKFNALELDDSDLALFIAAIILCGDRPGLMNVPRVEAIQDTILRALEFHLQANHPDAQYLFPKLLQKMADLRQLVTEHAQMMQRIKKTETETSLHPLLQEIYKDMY
Method in brief: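 Read-out: beta-lactamase FRET fluorescence after 2 h room-temperature incubation with LiveBLAzer B/G substrate. Cells were HEK293H carrying a UAS-bla reporter for PPARd, treated at 37 C with DMSO-dissolved compounds.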

[3] = qHTS assay to identify small molecule antagonists of the peroxisome proliferator-activated receptor delta (PPARd) signaling pathway - cell viability counter screen (AID 743213); further: nearly all actives have a fitted effect of over 50% in size
Method in brief: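 HEK293H cells with the PPARd UAS-bla reporter, co-treated 17 h at 37 C with compounds and L165041 (300 nM final), were lysed with CellTiter-Glo. Luminescence indicated viable cell content.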

[4] = biological target: Peroxisome proliferator-activated receptor delta (Homo sapiens) (UniProt Q03181); experiment: qHTS assay to identify small molecule antagonists of the peroxisome proliferator-activated receptor delta (PPARd) signaling pathway (AID 743215; active means well fitted inhibition curve with a large enough effect in the signal ratio in the repeat runs, not every such curve was filed as active; the % refers to the signal ratio;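 further: cells stimulated with agonist L165041 at 300 nM final during compound exposure; series mostly up to about 62 µM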)
Method in brief: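 Here, a reporter line (HEK293H, beta-lactamase under a UAS) measures PPARd signaling. Compounds are tested against agonist L165041 at 300 nM final concentration over 17 h at 37 C, with fluorescence read after substrate.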

[5] = biological target: Bile acid receptor (Homo sapiens) (UniProt Q96RI1); experiment: qHTS assay to identify small molecule antagonists of the farnesoid-X-receptor (FXR) signaling pathway (AID 743217; active means well fitted inhibition curve with a large enough effect in the signal ratio in the repeat runs, not every such curve was filed as active; the % refers to the signal ratio)
Sequence of Bile acid receptor (Homo sapiens) (Q96RI1 whole entry, looked up): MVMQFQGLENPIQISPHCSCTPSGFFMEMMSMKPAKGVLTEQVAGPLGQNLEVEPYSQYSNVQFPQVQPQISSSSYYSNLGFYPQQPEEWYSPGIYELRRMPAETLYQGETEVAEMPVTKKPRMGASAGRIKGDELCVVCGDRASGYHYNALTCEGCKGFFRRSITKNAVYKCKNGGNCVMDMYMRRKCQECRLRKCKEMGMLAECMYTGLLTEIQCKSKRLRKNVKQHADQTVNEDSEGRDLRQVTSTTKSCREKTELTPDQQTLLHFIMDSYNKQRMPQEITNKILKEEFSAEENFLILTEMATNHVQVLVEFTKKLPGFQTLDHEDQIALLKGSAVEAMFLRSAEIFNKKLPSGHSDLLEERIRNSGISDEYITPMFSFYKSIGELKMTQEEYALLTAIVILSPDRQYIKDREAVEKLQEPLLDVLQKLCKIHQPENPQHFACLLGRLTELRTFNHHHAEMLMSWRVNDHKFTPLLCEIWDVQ
Method in brief: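 Test compounds are pin-transferred onto FXR-bla HEK 293T cells, then chenodeoxycholic acid is added at 50 uM final. After 16 h at 37 °C, LiveBLAzer B/G substrate is applied for 2 h at room temperature and fluorescence read.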

[6] = qHTS assay to identify small molecule agonists of the farnesoid-X-receptor (FXR) signaling pathway - cell viability counter screen (AID 743218); further: nearly all actives have a fitted effect of over 45% in size
Method in brief: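 Quantitative HTS counter screen measuring ATP-based viability via CellTiter-Glo luminescence in HEK 293T cells carrying a UAS-driven beta-lactamase reporter, after 16 h compound exposure at 37 C.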

[7] = biological target: Bile acid receptor (Homo sapiens) (UniProt Q96RI1); experiment: qHTS assay to identify small molecule agonists of the farnesoid-X-receptor (FXR) signaling pathway (AID 743220; active means well fitted activation curve with a large enough effect in the signal ratio in the repeat runs, not every such curve was filed as active; the % refers to the signal ratio)
Method in brief: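 FXR-UAS-bla HEK 293T cells carrying a UAS-driven beta-lactamase reporter were plated for 5 h at 37C/5% CO2, then exposed to DMSO-dissolved Tox21 10K compounds for 16 h at 37C. A LiveBLAzer B/G FRET substrate was loaded for 2 h at room temperature before fluorescence reading.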

[8] = qHTS assay to identify small molecule antagonists of the farnesoid-X-receptor (FXR) signaling pathway - cell viability counter screen (AID 743221; active means well fitted cell-killing curve with a large enough effect in the repeat runs, not every such curve was filed as active; further: nearly all actives have a fitted effect of over 50% in size)
Method in brief: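 In GeneBLAzer FXR-UAS-bla HEK 293T cells stimulated with 50 uM chenodeoxycholic acid (final), compounds acted for 16 h at 37 C. Viability was assessed afterwards by CellTiter-Glo luminescence.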

[9] = biological target: Vitamin D3 receptor (Homo sapiens) (UniProt P11473); experiment: qHTS assay to identify small molecule agonists of the vitamin D receptor (VDR) signaling pathway (AID 743222; calls by dose curve)
Sequence of Vitamin D3 receptor (Homo sapiens) (P11473 whole entry, looked up): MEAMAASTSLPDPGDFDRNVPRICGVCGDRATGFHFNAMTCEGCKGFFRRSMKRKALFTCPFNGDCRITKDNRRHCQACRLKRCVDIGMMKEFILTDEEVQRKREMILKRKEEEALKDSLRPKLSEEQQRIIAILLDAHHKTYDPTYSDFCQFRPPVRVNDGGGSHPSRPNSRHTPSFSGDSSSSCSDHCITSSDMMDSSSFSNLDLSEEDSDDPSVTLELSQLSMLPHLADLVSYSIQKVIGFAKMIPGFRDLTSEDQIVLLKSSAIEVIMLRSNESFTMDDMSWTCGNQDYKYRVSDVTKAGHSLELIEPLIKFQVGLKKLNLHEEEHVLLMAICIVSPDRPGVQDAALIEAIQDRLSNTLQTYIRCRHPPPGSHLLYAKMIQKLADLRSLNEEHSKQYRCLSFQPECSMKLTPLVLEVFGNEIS
Method in brief: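 Tox21 cell reporter format: VDR-bla line, 16 h compound exposure in 5% CO2 at 37C, then fluorescence intensity after 2 h with LiveBLAzer B/G FRET substrate.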

[10] = qHTS assay to identify small molecule agonists of the vitamin D receptor (VDR) signaling pathway - cell viability counter screen (AID 743224); further: series mostly up to about 63 µM; nearly all actives have a fitted effect of over 50% in size
Method in brief: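 CellTiter-Glo viability readout on VDR-bla cells, measured after 16 h of compound treatment at 37C in the same wells.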

[11] = qHTS assay to identify small molecule antagonists of the vitamin D receptor (VDR) signaling pathway - cell viability counter screen (AID 743225); further: nearly all actives have a fitted effect of over 50% in size
Method in brief: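 Luminescent cell viability (CellTiter-Glo) in VDR-bla HEK 293T cells after 16 h compound exposure at 37C in the presence of 3 nM final 1-alpha,25-dihydroxy vitamin D3.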

[12] = qHTS assay to identify small molecule agonists of the NFkB signaling pathway (AID 1159509; active means well fitted curve in the direction sought with a large enough effect in the signal ratio in the repeat runs, not every such curve was filed as active; the % refers to the signal ratio; further: series mostly up to about 61 µM)
Method in brief: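 Beta-lactamase reporter assay run in quantitative high-throughput format on an NF-kB-responsive ME-180 line, with 5 hr compound treatment and a FRET-based blue/green fluorescence readout.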

[13] = qHTS assay to identify small molecule agonists of the NFkB signaling pathway - cell viability counter screen (AID 1159515; calls by dose curve; further: series mostly up to about 61 µM; nearly all actives have a fitted effect of over 55% in size)
Method in brief: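 Tox21 library compounds were tested for cytotoxicity against NFkB-bla ME-180 cells during a 5 hr exposure at 37 C. CellTiter-Glo luminescence served as the viability read-out.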

[14] = qHTS assay to identify small molecule agonists of the endoplasmic reticulum stress response signaling pathway (AID 1159516; active means well fitted activation curve with a large enough effect in the signal ratio in the repeat runs, not every such curve was filed as active; the % refers to the signal ratio)
Method in brief: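 Fluorescence at 460 and 530 nm (405 nm excitation) reports beta-lactamase from an ER stress response element in HeLa cells treated 5 hr at 37 C.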

[15] = qHTS assay to identify small molecule agonists of the endoplasmic reticulum stress response signaling pathway - cell viability counter screen (AID 1159517; calls by dose curve)
Method in brief: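 Steps: seed 1,500 ESRE-bla HeLa cells per well; incubate overnight at 37 C, 5% CO2; add compounds in DMSO for 5 hr; run FRET substrate 2 hr RT; add CellTiter-Glo, wait 30 min, read luminescence.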

[16] = qHTS assay to identify small molecule antagonists of the retinoid-related orphan receptor gamma (ROR-gamma) signaling pathway - cell viability counter screen (AID 1159520); further: nearly all actives have a fitted effect of over 50% in size
Method in brief: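 Tet-on ROR gamma CHO cells were given compounds for 2 hr, then doxycycline hyclate at 1 uM final, and incubated 16 hr at 37 C. Viability was measured as ATP content by CellTiter-Glo luminescence.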

[17] = biological target: Nuclear receptor ROR-gamma (Homo sapiens) (UniProt P51449); experiment: qHTS assay to identify small molecule antagonists of the retinoid-related orphan receptor gamma (ROR-gamma) signaling pathway (AID 1159521)
Method in brief: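 CHO cells expressing RORγ under a TET-on promoter, luciferase under RORE control. Dox 1 uM final, 16 h; compounds added 2 h prior. Luminescence decrease measured.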

[18] = qHTS assay to identify small molecule agonists of the AP-1 signaling pathway - cell viability counter screen (AID 1159525; calls by dose curve; further: nearly all actives have a fitted effect of over 55% in size)
Method in brief: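 Same-well cytotoxicity counter screen of the Tox21 10K library in ME-180 cells. The readout is ATP-dependent luminescence after 5 h compound treatment. Data are normalised to DMSO and tetra n-octyl ammonium bromide controls.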

[19] = qHTS assay to identify small molecule agonists of the AP-1 signaling pathway (AID 1159526; calls by dose curve)
[20] = biological target: Vitamin D3 receptor (Homo sapiens) (UniProt P11473); experiment: qHTS assay to identify small molecule antagonists of the vitamin D receptor (VDR) signaling pathway (AID 743223; active means well fitted inhibition curve with a large enough effect in the signal ratio in the repeat runs, not every such curve was filed as active; the % refers to the signal ratio)
Method in brief: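 Agonist 1alpha,25-dihydroxyvitamin D3 (3 nM in well) was added with each compound to VDR-bla cells preincubated 4 h. Cells stood 16 h at 37C, then FRET substrate 2 h at room temperature; fluorescence intensity recorded.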

Measured: Potency

N#CC(O)c1ccccc1 (configuration not stated)
inactive: [1] | [2] | [3] | [4] | [5] | [6] | [7] | [8] | [9] | [10] | [11] | [12] | [13] | [14] | [15] | [16] | [17] | [18] | [19]

Fc1cc(Br)ccc1CBr
inactive: [1] | [2] | [3] | [4] | [5] | [7] | [8] | [9] | [20] | [10] | [11] | [12] | [13] | [14] | [15] | [16] | [17] | [18] | [19]

CCCCCCI
inactive: [1] | [2] | [3] | [4] | [5] | [6] | [7] | [8] | [10] | [11] | [12] | [13] | [14] | [15] | [16] | [17] | [18] | [19]

CCOP(=O)(OCC)OP(=O)(OCC)OCC
inactive: [1] | [2] | [3] | [4] | [5] | [6] | [7] | [8] | [9] | [12] | [13] | [14] | [15] | [16] | [17] | [18] | [19]

N#CCBr
inactive: [1] | [3] | [5] | [6] | [7] | [8] | [9] | [20] | [10] | [11] | [12] | [13] | [14] | [15] | [16] | [17] | [18] | [19]

CCOP(=S)(OCC)Oc1cc(-c2ccccc2)on1
inactive: [1] | [2] | [3] | [5] | [8] | [9] | [10] | [11] | [12] | [13] | [14] | [15] | [16] | [17] | [18] | [19]

ClCCOCOCCCl
inactive: [1] | [3] | [5] | [6] | [7] | [8] | [9] | [20] | [10] | [11] | [12] | [13] | [14] | [15] | [16] | [17] | [18] | [19]

C[C@]12CC[C@H]3[C@@H](CCC4=CC(=O)CC[C@@]43C)[C@@H]1CC[C@@H]2C(=O)O
inactive: [1] | [2] | [3] | [5] | [6] | [7] | [8] | [9] | [10] | [12] | [13] | [14] | [15] | [16] | [17] | [18] | [19]

O=C(N[C@H]1CN2CCC1CC2)c1cc2ccoc2cn1
inactive: [1] | [2] | [3] | [6] | [8] | [10] | [11] | [12] | [13] | [14] | [15] | [16] | [17] | [18] | [19]

O=CNC(N1CCN(C(NC=O)C(Cl)(Cl)Cl)CC1)C(Cl)(Cl)Cl (configuration not stated)
inactive: [1] | [2] | [3] | [6] | [9] | [20] | [10] | [11] | [12] | [13] | [14] | [15] | [16] | [17] | [18] | [19]

C=C(C)[C@@H]1CC=C(C=O)CC1
inactive: [1] | [2] | [3] | [5] | [7] | [8] | [9] | [10] | [11] | [12] | [13] | [14] | [15] | [16] | [17] | [18] | [19]

CCSC(=O)N(CC)C1CCCCC1
inactive: [1] | [2] | [4] | [5] | [6] | [7] | [8] | [9] | [10] | [11] | [12] | [13] | [14] | [15] | [16] | [17] | [18] | [19]

CCC/C(=N\OCC)C1=C(O)CC(CC(C)SCC)CC1=O (configuration not stated)
inactive: [1] | [2] | [3] | [6] | [8] | [9] | [11] | [12] | [13] | [14] | [15] | [16] | [17] | [18] | [19]

CC(C)(C)OC(=O)c1ncn2c1[C@@H]1CCCN1C(=O)c1c(Br)cccc1-2
inactive: [1] | [2] | [3] | [6] | [8] | [20] | [10] | [12] | [13] | [14] | [15] | [16] | [17] | [18] | [19]

O=S(=O)(O)C(F)(F)C(F)(F)C(F)(F)C(F)(F)C(F)(F)C(F)(F)F
inactive: [1] | [3] | [4] | [5] | [7] | [8] | [9] | [12] | [13] | [14] | [15] | [16] | [17] | [18] | [19]

N#Cc1ccncc1
inactive: [1] | [2] | [3] | [4] | [8] | [9] | [10] | [11] | [12] | [13] | [14] | [15] | [16] | [17] | [18] | [19]

CN1C(=S)CN=C(c2ccccc2)c2cc(Cl)ccc21
inactive: [1] | [2] | [4] | [5] | [6] | [7] | [8] | [9] | [20] | [10] | [12] | [13] | [14] | [15] | [16] | [17] | [18] | [19]
